# This is a sample that favours compounds with a hit; in the whole collection about 2.4% have one here.
# S2 tox: viability counter-screen for ATXN expression inhibitors; S2 cells (HEK-293 line with an ATXN2-luciferase reporter) viability, CellTiter-Fluor protease fluorescence, 24 h; Potency, µM (titrated, usually from 56.7 µM), most hits filed as cytotoxic; 400,000 tested, 0.49% active; AID 651635; note: nearly all actives have a fitted effect of over 40% in size
# TGFb SMAD3 inh: blocks TGF-b signaling. AID 588855. 410,000 tested, 1.2% active. HepG2 CAGA-GFP TGF-b/SMAD3 reporter, GFP fluorescence, 18 h; TGF-beta stimulated, 500 pg/mL final. Potency, µM (highest dose often 46.1 µM), inactives show at the top dose activity, negative = inhibition, usual class: inhibitors; note: % is set by controls: 0 for no effect and ±100 for the full control effect; nearly all actives have a fitted effect of over 65% in size
#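 First, reporter cells (HEPG2 CAGA-GFP) rested 2 h at 37 degrees C. Next, compounds were pinned in and TGF-beta added to 500 pg/mL final. After 18 h, GFP was imaged per cell and summed per well.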
# Apoferritin bind: binds horse apoferritin like a general anesthetic | Potency, µM (top dose mostly 77.5 µM), for the others: at the top dose activity change, negative = displacement, usual class: inhibitors | 350,000 tested, 0.074% active | apoferritin/1-aminoanthracene competitive binding, fluorescence | P02791; note: % is set by controls: 0 for no effect and ±100 for the full control effect; nearly all actives have a fitted effect of over 20% in size
# Target sequence (P02791 2-175 limits assumed): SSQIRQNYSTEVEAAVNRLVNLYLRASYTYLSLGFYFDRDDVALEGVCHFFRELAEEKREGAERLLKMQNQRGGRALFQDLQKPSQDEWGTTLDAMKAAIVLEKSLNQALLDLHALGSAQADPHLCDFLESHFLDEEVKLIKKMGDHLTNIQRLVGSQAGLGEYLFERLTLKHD
#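 In PBS, apoferritin at 10 uM is loaded with 1-AMA from a 50% saturated solution. After 10 min of compound exposure at ambient temperature, reduced 535 nm fluorescence indicates probe displacement.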
# HepG2 tox-1: kills HepG2 cells in TGF-b inhibitor counter-screen | 410,000 tested, 0.76% active | AID 588856 | Potency, µM (highest dose often 46.1 µM), inactives show top-dose activity change, negative = cytotoxicity, most hits filed as cytotoxic | HepG2 CAGA-GFP viability, ATP luminescence, 18 h
#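 CellTiter-Glo luminescence gave cytotoxicity after 18 hours at 37 degrees C. The cells were HepG2 CAGA-GFP in 1% FBS DMEM, stimulated with 500 pg/mL TGF-beta after compound addition. %Activity was normalised to no-cell wells (complete cell-killing) and DMSO (no toxicity), and curves were fitted and classified.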
# ATXN2 expr inh: inhibitors of ATXN2 expression; HEK-293 ATXN2-luciferase reporter, luminescence, 24 h; Potency, µM (titrated, usually from 57 µM), inactives show top-dose activity change, negative = inhibition, usual class: inhibitors; AID 1745845; 360,000 tested, 0.72% active; note: % is set by controls: 0 for no effect and ±100 for the full control effect; nearly all actives have a fitted effect of over 55% in size
#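 qHTS (up to 57 uM final) was run with 24 h compound exposure of reporter cells at 37 °C. Each well was multiplexed: SteadyGlo luminescence measured ATXN2-luciferase expression after a fluorogenic Gly-Phe-AFC viability readout (25 uM final).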
# TGFb confirm: confirmation of TGF-b signaling inhibitors in HepG2 reporter cells | shares compounds with TGFb SMAD3 inh | HepG2 CAGA-GFP TGF-b reporter, GFP fluorescence, 18 h; cells stimulated with TGF-beta, 500 pg/mL | Potency, µM (doses to about 46.1 µM), for the others: top-dose activity, negative = inhibition, most hits filed as inhibitors | 1,600 tested, 63% active | AID 720534; note: % is set by controls: 0 for no effect and ±100 for the full control effect; nearly all actives have a fitted effect of over 65% in size
# HepG2 tox-2: toxic to HepG2 cells in TGF-b counterscreen; shares compounds with TGFb SMAD3 inh; HepG2 CAGA-GFP viability, ATP luminescence, 18 h; cells stimulated with TGF-beta, 500 pg/mL; Potency, µM (top dose mostly 46.1 µM), inactives show top-dose activity, negative = cytotoxicity, actives largely listed as inhibitors; 1,600 tested, 27% active; note: % is set by controls: 0 for no effect and ±100 for the full control effect; nearly all actives have a fitted effect of over 70% in size
# CCL64 TGFb inh: TGF-b inhibition, CCL64 orthogonal assay. shares compounds with TGFb SMAD3 inh. CCL64 CAGA-GFP reporter, TGF-b stimulated, GFP fluorescence, 18 h. Potency, µM (titrated, usually from 46.1 µM), for inactives: top-dose activity, negative = inhibition, usual class: inhibitors. 1,600 tested, 41% active; note: nearly all actives have a fitted effect of over 65% in size
# TGFb COP inh: blocks TGF-b signaling in HepG2 COP reporter; shares compounds with TGFb SMAD3 inh; HepG2 COP-GFP TGF-b reporter, GFP fluorescence, 18 h; cells stimulated by added recombinant TGF-beta; Potency, µM (top dose mostly 46.1 µM), for inactives: top-dose activity, negative = inhibition, hits mostly inhibitors; 1,600 tested, 3% active; note: nearly all actives have a fitted effect of over 70% in size
# * hit, by the source's call; i = inactive; ? = inconclusive; nt = no result given; [ ] = remark or other dose. Calls come from the whole dose curve; as a rule, active = well fitted curve in the direction sought with a large enough effect; inconclusive = small, poorly fitted or top-dose-only effect, or another doubt; inactive = no such curve, though single readings can be large; an effect the other way counts as inactive or inconclusive. Potency is the fitted concentration of half-maximal effect.
SMILES,S2 tox,TGFb SMAD3 inh,Apoferritin bind,HepG2 tox-1,ATXN2 expr inh,TGFb confirm,HepG2 tox-2,CCL64 TGFb inh,TGFb COP inh
O=[N+]([O-])c1c(Nc2ccc(O)cc2)cc(Cl)c2nonc12,nt,2.82µM*,3.2%,5.01µM*,nt,3.26µM*,3.66µM*,2.91µM*,4.61µM*
Nc1c(-c2ccc(Cl)cc2)cnc2c(-c3ccccc3)cnn12,i,-4.8%,-5.2%,1.5%,53.0%,nt,nt,nt,nt
CC(C)(C)S(=O)(=O)/C(C#N)=N/Nc1ccc(Cl)cc1,?,?,?,-32.6%,?,13µM*,?,?,49.3%
COc1ccc(CNC(=S)N/N=C/c2ccc(O)c(OC)c2)cc1,i,11.2µM*,-16.4%,-26.9%,11.9%,-11.4%,-25.2%,-17.8%,1.4%
O=C(CSC1=NCCS1)Nc1ccnc2ccccc12,i,?,-7.8%,-26.0%,-12.5%,10.3µM*,8.1%,-3.4%,-20.3%
COc1cccc(CN2CCC2(C)C(=O)Nc2cccc3cccnc23)c1F (stereo not given),?,10µM*,nt,-43.6%,?,?,-12.0%,?,14.9%
COc1ccc(NC(=O)CCS(=O)(=O)c2ccc3c(c2)NC(=O)C(C)S3)cc1OC (stereo not given),i,11.0%,-9.4%,-10.5%,-10.2%,nt,nt,nt,nt
Cc1csc(CNc2ncnc3ccc(-c4ccoc4)cc23)c1,i,-17.4%,nt,-6.5%,11.9%,nt,nt,nt,nt
COc1cccc(C(=O)C(CCC#N)c2ccccc2)c1 (stereo not given),i,-0.6%,nt,1.1%,nt,nt,nt,nt,nt
Cc1ccccc1OCC(O)Cn1c(=N)n(Cc2ccccc2)c2ccccc21 (stereo not given),31.6µM*,7.08µM*,-21.7%,7.94µM*,?,?,?,?,-27.1%
CC#CCOCC/C=C1/c2ccccc2C(OC)C1C (stereo not given),nt,nt,-6.6%[15.3 µM],nt,nt,nt,nt,nt,nt
CS(=O)(=O)Oc1ccc2c(NC(N)=O)c(C(=O)c3ccc(Cl)cc3Cl)oc2c1,nt,nt,nt,nt,118.8%,nt,nt,nt,nt
Cc1ccc(C(O)c2ncc(-c3ccc(C(F)(F)F)cc3)[nH]2)cc1F (stereo not given),?,?,nt,-44.3%,-19.3%,nt,nt,nt,nt
Cc1nc(-c2ccc(S(=O)(=O)N3CCCN(CCc4ccccc4)CC3)s2)cs1,i,8.91µM*,-4.7%,-18.7%,-10.0%,8.2µM*,?,?,64.9%
CCOc1ccccc1CNC(=O)CCCN1C(=O)CCn2nc(-c3cccn3C)cc21,?,?,6.3%,-14.6%,-12.1%,nt,nt,nt,nt
O=C(Nc1cccc(NC(=O)c2ccc([N+](=O)[O-])o2)c1)c1ccco1,?,3.98µM*,-11.3%,11.2µM*,-26.0%,6.51µM*,?,16.4µM*,?
O=C(Nc1cccc(Cl)c1)Nc1csc([N+](=O)[O-])c1,?,?,-7.8%,10µM*,?,10.3µM*,16.4µM*,9.2µM*,76.4%
O=[N+]([O-])c1ccc(N2CCCC2)nc1N1CCCC1,i,5.2%,6.3%,0.5%,-3.5%,nt,nt,nt,nt
CC1Sc2ccc(S(=O)(=O)N3CCC(C(=O)Nc4ccc(Cl)cc4)CC3)cc2NC1=O (stereo not given),?,20µM*,3.7%,-9.5%,nt,5.17µM*,?,?,30.4%
O=[N+]([O-])c1cc2no[n+]([O-])c2cc1N1CCCCC1,5.32µM*,2.82µM*,nt,5.5%,9.47µM*,1.64µM*,6.51µM*,3.66µM*,?
Cc1cc2nn(-c3ccc(Cl)cc3)nc2cc1N,nt,0.794µM*,62.6%,-37.0%,nt,6.51µM*,2.59µM*,5.6%,40.1%
CN(CCCC1CCCC1)C(=O)c1cc(COc2ccc(F)cc2F)on1,i,10µM*,2.9%,2.8%,2.1%,20.6µM*,?,25.9µM*,24.6%
Cc1ccc(NC(=O)c2c(NC(=O)c3ccc(F)cc3)sc3c2CCCC3)cc1C,i,2.3%,-6.9%,-25.7%,51.9%,nt,nt,nt,nt
COc1ccc(CSc2nc3ccncc3n2CC(=O)Nc2cc(C)cc(C)c2)cc1,i,?,4.3%,-29.4%,3.9%,nt,nt,nt,nt
Cc1ccc(CN2[C@@H](CC3CCCCC3)COCCS2(=O)=O)cc1,?,?,-2.7%,-4.6%,-6.7%,nt,nt,nt,nt
Cn1c(=O)c2c(nc(CN3CCc4ccccc4C3)n2Cc2ccccc2)n(C)c1=O,i,?,1.7%,-16.8%,-12.5%,nt,nt,nt,nt
Cc1cc(Nc2ccccc2)nc(NCc2ccccc2)n1,i,10µM*,?,-55.2%,?,3.7%,?,14.6µM*,63.2%
COC(=O)CN1C(=O)C(O)(CC(=O)c2cccc(Br)c2)c2ccccc21 (stereo not given),i,-13.1%,-19.0%,-58.1%,-17.8%,nt,nt,nt,nt

# High-throughput results as filed in PubChem BioAssay.
